# “And” between values parts separate entries of the source, which are not always exact repeats. Identical values can stand only once. The source made the active and inactive calls.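 Rule for the calls: active = compounds whose cell count with miR-34 switched on is under 0.7 times the count with it off; inactive = the rest.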
# Assay: viability loss with induced miR-34 in A549 – imaging, A549 dox-inducible miR-34, nuclei and caspase counts, primary screen (AID 1347080); note: test concentration not given here
# Conditions: A549 miR-34 inducible, Hoechst nuclei count, 48 h
# [1] = measured here: relative caspase fold change +Dox/-Dox
# [2] = measured here: total cells with miR-34 induction, stronger effect = lower value
# [3] = measured here: total cells without miR-34 induction
# [4] = stronger effect = lower value, cell number ratio, induced over uninduced
SMILES,fold change (stronger effect = lower value),fold change [1],cell count [2],cell count [3],fold change [4]
CN[C@@H]1CC2OC(C)([C@@H]1OC)n1c3ccccc3c3c4c(c5c6ccccc6n2c5c31)C(=O)NC4 (stereo partly specified),0.831 (inactive),0.918,692,832,–
c1cc2cc(N3CCNCC3)ccc2cn1,–,0.665,5380,5630,0.956 (inactive)
CCCCC/C=C\C/C=C\C/C=C\C/C=C\CCCC(=O)O[C@H](COC(=O)CCCCCCCCCCCCCCCCC)COP(=O)([O-])OCC[N+](C)(C)C,–,0.766,5220,5650,0.924 (inactive)
COc1ccc(/C=C\c2cc(OC)cc(OC)c2)cc1,–,1.44,1220,1130,1.08 (inactive)
CCCCC/C=C\C/C=C\C/C=C\C/C=C\CCCC(=O)NC[C@H](C)O,–,1.04,6010,6110,0.983 (inactive)
CCCCC/C=C\C/C=C\C/C=C\C/C=C\CCCC(=O)NCCF,–,1.18,5320,5320,1 (inactive)
CCCCC/C=C\C/C=C\C/C=C\C/C=C\CCCC(=O)NC1CC1,–,0.962,5860,5800,1.01 (inactive)
C=C(C)[C@@H]1CCC(C)=C[C@H]1c1c(C)cc(O)cc1O,–,0.916,5200,5510,0.943 (inactive)
CCCCCCC(=O)O[C@H]1CC[C@H]2[C@@H]3C[C@@H](O)C4=CC(=O)CC[C@]4(C)[C@H]3CC[C@]12C,0.966 (inactive),0.446,5500,5700,–
CCCCCCCCCC(=O)OC[C@H](COP(=O)([O-])OCC[N+](C)(C)C)OC(=O)CCCCCCCCC,–,0.797,5320,5860,0.907 (inactive)
CCCCC/C=C\C/C=C\C/C=C\C/C=C\CCCC(=O)NC,–,2.18,5880,6170,0.953 (inactive)
CCCCC/C=C\C/C=C\C/C=C\C/C=C\CCCC(=O)Nc1cccc(O)c1,–,0.281,5390,5720,0.942 (inactive)
CN=C(NS(=O)(=O)c1ccc(Cl)cc1)N1CC(c2ccccc2)C(c2ccc(Cl)cc2)=N1 (stereo unspecified),–,0.564,4700,6340,0.741 (inactive)
C[C@@H]1CC([C@H](O)CC2CC(=O)NC(=O)C2)C(=O)[C@@H](C)C1 (stereo partly specified),1.01 (inactive),1.96,1800,1780,–
C=C(C)[C@@H]1CCC(C)=C[C@H]1C1=C(O)C(=O)C(CCCCC)=CC1=O,–,0.935,5410,5000,1.08 (inactive)
CCCCCC(/C=C/C=O)OO (stereo unspecified),–,1.26,5780,5860,0.987 (inactive)
CC1(O)C[C@@]23C[C@@H](O)[C@@]4(O)[C@@H](C[C@H](O)C4(C)C)[C@](C)(O)[C@@H]2CCC1[C@H]3O (stereo partly specified),0.932 (inactive),1.15,6010,6440,–
CCCCCCCC/C=C\CCCCCCCC(=O)N[C@H](C)CO,–,1.87,5120,5540,0.925 (inactive)
CCCCC/C=C\C/C=C\C/C=C\C/C=C\CCCC(=O)N[C@@H](CO)C(=O)O,–,1.04,5850,5540,1.06 (inactive)
CN1C(=O)[C@]23CC4=CC=C[C@H](O)[C@H]4N2C(=O)[C@@]1(CO)SS3,0.901 (inactive),1.24,657,730,–
CCCCC/C=C\C/C=C\C/C=C\C/C=C\CCCC(=O)NCc1ccoc1,–,1.68,5700,5790,0.985 (inactive)
CCCCCCC(=O)O[C@H]1CC[C@H]2[C@@H]3CC(=O)C4=CC(=O)CC[C@]4(C)[C@H]3CC[C@]12C,0.899 (inactive),0.574,5250,5830,–
CCCCCCCCCCCCCCCC(=O)OC[C@H](COP(=O)([O-])OCC[N+](C)(C)C)OC(=O)CCCC=O,–,2.44,5310,5690,0.934 (inactive)
COc1cc(/C=C\c2ccc(OC)c(O)c2)cc(OC)c1,–,0.882,1120,1220,0.917 (inactive)
Cc1cc(C(C#N)c2ccc(Cl)cc2)c(Cl)cc1NC(=O)c1cc(I)cc(I)c1O (stereo unspecified),–,0.325 and 0.48 and 1.33,8250 and 7900 and 8930,8560 and 8730 and 10400,0.964 (inactive) and 0.906 (inactive) and 0.861 (inactive)
CCCCC/C=C\C/C=C\C/C=C\C/C=C\CCCC(=O)N[C@@H](C)C(=O)O,–,1.84,5770,6140,0.941 (inactive)
C/C1=C/C(=O)O[C@@H]2C[C@@H](CC[C@H](C)/C=C\CC1)O[C@@](O)([C@@H]1CSC(=O)N1)C2,1.2 (inactive),0.63,1070,888,–
CCCCCCC(C)(C)c1cc(OC)c2c(c1)OC(C)(C)[C@@H]1CC=C(C)C[C@@H]21,1.09 (inactive),0.441,6970,6400,–
CCCCC/C=C\C/C=C\C/C=C\C/C=C\CCCC(=O)Nc1cccc([N+](=O)[O-])c1,–,0.782,5310,5590,0.95 (inactive)
